The values below come from publication PMC10726135, “HNF4α isoforms regulate the circadian balance between carbohydrate and lipid metabolism in the liver”.

Whole data set: some 18,000 sequences, median “log2 normalized intensity” near 0.39, cut for the highest 2% near 6.6. Only a selection was taken, and the highest values are over-represented in it overall.

The assay addresses T1, HNF4alpha2 (COS-7 nuclear extract) (Homo sapiens, UniProt P41235 1-474).
T1 sequence: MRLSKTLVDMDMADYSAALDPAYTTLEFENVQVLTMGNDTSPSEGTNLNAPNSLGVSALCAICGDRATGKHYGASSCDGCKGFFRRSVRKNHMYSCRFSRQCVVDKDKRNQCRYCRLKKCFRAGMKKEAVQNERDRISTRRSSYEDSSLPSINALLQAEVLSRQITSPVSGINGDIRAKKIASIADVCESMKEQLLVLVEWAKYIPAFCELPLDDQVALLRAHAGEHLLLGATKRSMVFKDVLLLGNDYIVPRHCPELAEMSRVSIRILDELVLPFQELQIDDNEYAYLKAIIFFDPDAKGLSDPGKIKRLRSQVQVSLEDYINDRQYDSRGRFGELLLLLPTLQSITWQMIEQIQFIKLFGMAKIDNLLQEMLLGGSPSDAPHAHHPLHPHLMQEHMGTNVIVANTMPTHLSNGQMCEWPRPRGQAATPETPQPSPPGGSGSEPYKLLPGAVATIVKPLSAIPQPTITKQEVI
Put plainly: protein-binding microarray; COS-7 nuclear extract on double-stranded Agilent 4x180k PBM; binding buffer, salt, pH and temperature not given in the material; high values mean tight binding. The note with it: chain copies: 2; label: 3' end of strand 1 on the slide; dsDNA, one strand shown. The method in brief:
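Nuclear extracts of COS-7 cells transiently transfected with a human HNF4α isoform were applied to a custom Agilent SurePrint G3 4x180k array bearing ~44,000 double-stranded ~60-nt test sequences, each in quadruplicate. The bound protein was imaged on an Agilent G2565CA scanner at 2-µm resolution. Binding signal is the normalized, background-corrected gProcessedSignal from Agilent software.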
As to “TAAAACTGCAGATTGACTCAGGCATTCTGAGCCTAGGGAGATTAGAGTATCGGTCGA”, the binding signal was determined as -0.529 log2 normalized intensity. “TCACAATTAAGCCAAACTTGGGTTTATGGCGCCTAGGGAGATTAGAGTATCGGTCGA”: the binding signal was 0.583 log2 normalized intensity.

In the case of “GACCTCTGCCCTTCCACCCACTTTATCTTCGCCTAGGGAGATTAGAGTATCGGTCGA”, the binding signal turned out to be 3.26 log2 normalized intensity. As for “CTCAGTCATACCACATGGATGGATTCAGATGCCTAGGGAGATTAGAGTATCGGTCGA”, the figure is 0.259 log2 normalized intensity; as for “ACTGAATGTGACCTTTTGGACCACAGAGTGGCCTAGGGAGATTAGAGTATCGGTCGA”, 5.39 log2 normalized intensity; as for “GAATGACTTTGGGGAAATGACCTTTGTCCAGCCTAGGGAGATTAGAGTATCGGTCGA”, 8.8 log2 normalized intensity. In the case of “TTGTACTCAGTATGTGCTGACTGACTCCTGGCCTAGGGAGATTAGAGTATCGGTCGA”, the binding signal came out at 0.992 log2 normalized intensity. For the sequence “GGACTTTGGCCTTACTTGGCCTGTTTGCTGGCCTAGGGAGATTAGAGTATCGGTCGA”, the binding signal amounted to 5.51 log2 normalized intensity.

“CCCTTGGAATGTGACCTTAGACCCCTGAATGCCTAGGGAGATTAGAGTATCGGTCGA”: the binding signal was determined as 5.74 log2 normalized intensity. With “CTTCAAAGGAGTGGAGGAAGGAAGAAGTGTGCCTAGGGAGATTAGAGTATCGGTCGA”, the binding signal is 0.537 log2 normalized intensity. As to “AAGTTGGAATTTGGGTGATCCTGGTAGCAGGCCTAGGGAGATTAGAGTATCGGTCGA”, the binding signal came to 0.0957 log2 normalized intensity. With “TGCACTTTGACCGCTCATTTGATCCTCACAGCCTAGGGAGATTAGAGTATCGGTCGA”, the binding signal amounted to 3.87 log2 normalized intensity.

Consider “ATTGGCCCTTTGACCTTTAATCAAGGGCTGGCCTAGGGAGATTAGAGTATCGGTCGA”, for which the binding signal was 5.08 log2 normalized intensity.

Take “TGGGCTCGGCGCTCCGCTTACTCGGCCTGGGCCTAGGGAGATTAGAGTATCGGTCGA”: the binding signal was -0.994 log2 normalized intensity.

For the sequence “ATGCTAAAGTCTACATTCTAGATGACCCCTGCCTAGGGAGATTAGAGTATCGGTCGA”, the binding signal is 5.66 log2 normalized intensity. On to “CTTGTAAGCCACAGTACAAAGGTGAGCTTTGCCTAGGGAGATTAGAGTATCGGTCGA”, for which the binding signal amounted to 3.57 log2 normalized intensity. As for “TCCCTATGTTGTCCCTGCCCTTTGTCCAGGGCCTAGGGAGATTAGAGTATCGGTCGA”, the binding signal was determined as 3.89 log2 normalized intensity. Turning to “CTTTGACACAGGCGACCTTCGCTCGGCTCGGCCTAGGGAGATTAGAGTATCGGTCGA”, the binding signal came out at 3.46 log2 normalized intensity. For the sequence “CACATTCCTAGACCTTTGACCTTTATACCTGCCTAGGGAGATTAGAGTATCGGTCGA”, the binding signal was determined as 7.82 log2 normalized intensity. Turning to “GGGTCAGAACCTGCCCATGACCTTTGGACTGCCTAGGGAGATTAGAGTATCGGTCGA”, the binding signal was determined as 11.1 log2 normalized intensity.

As for “AGCCACCGCGCCCCGCCCCCAGTGCACCTTGCCTAGGGAGATTAGAGTATCGGTCGA”, the binding signal came to 5.11 log2 normalized intensity. For “ATGACCTTTGAGCAATAGGAAATGGGAGGGGCCTAGGGAGATTAGAGTATCGGTCGA”, the binding signal was 2.34 log2 normalized intensity. The same measure for “AGAGGGGGTTTGTTTTTTGCCCTTTGTACCGCCTAGGGAGATTAGAGTATCGGTCGA”: 8.01 log2 normalized intensity. On to “CTTCGTCCTGAGCAGTCCCTTCCCCCCTCCGCCTAGGGAGATTAGAGTATCGGTCGA”, for which the binding signal was determined as 5.36 log2 normalized intensity. The same measure for “CTATTATGCCTTGACTTCAAATCATACTGAGCCTAGGGAGATTAGAGTATCGGTCGA”: 0.897 log2 normalized intensity; for “ACAAAAACTGTTTCTATGTGACCTTCACCCGCCTAGGGAGATTAGAGTATCGGTCGA”: 5.26 log2 normalized intensity; for “TGGTACTATGACCTTTCACCTTTTAGCTTGGCCTAGGGAGATTAGAGTATCGGTCGA”: 5.81 log2 normalized intensity. As for “CACACACACACACATTGCAGTATGCCCCCCGCCTAGGGAGATTAGAGTATCGGTCGA”, the figure is 5.1 log2 normalized intensity; as for “GATCCAAAAGACCCAGGTGTGTTGCAACTTGCCTAGGGAGATTAGAGTATCGGTCGA”, 0.84 log2 normalized intensity; as for “TTGACCTTTATACCTGTACGTTACTCTGTAGCCTAGGGAGATTAGAGTATCGGTCGA”, 3.65 log2 normalized intensity. As for “CAAAGCCCCTTTCCACTCTACCGTCCTCCCGCCTAGGGAGATTAGAGTATCGGTCGA”, the binding signal was 1.91 log2 normalized intensity. Regarding “CTCTTTGGTGCAAAGGTCAGGACAAGGCTCGCCTAGGGAGATTAGAGTATCGGTCGA”, the binding signal came to 4.3 log2 normalized intensity. Consider “CAGAGAGAAGCCACTGCGACCTTTGCCCTCGCCTAGGGAGATTAGAGTATCGGTCGA”, for which the binding signal was found to be 9.89 log2 normalized intensity. As for “GCTAAGAGACAGCTCCACAGCTGGACTTTGGCCTAGGGAGATTAGAGTATCGGTCGA”, the figure is 5.15 log2 normalized intensity; as for “CAAACAGACCTCCCCCAACTTACTTAGTGGGCCTAGGGAGATTAGAGTATCGGTCGA”, 1.85 log2 normalized intensity; as for “GAGGCCAGTTTGACCTTTGCATTCTTACCCGCCTAGGGAGATTAGAGTATCGGTCGA”, 5.97 log2 normalized intensity. Consider “ACCTTTAGCACCGTAAGAGAGTATTTCCCAGCCTAGGGAGATTAGAGTATCGGTCGA”, for which the binding signal was determined as 1.13 log2 normalized intensity. As to “GGTGAAATAGCTGAACTATTTAAGGCCTTTGCCTAGGGAGATTAGAGTATCGGTCGA”, the binding signal is 0.822 log2 normalized intensity. For “GGTCAGAAAAAGCTGACGCCCCACCCCCTCGCCTAGGGAGATTAGAGTATCGGTCGA”, the binding signal came to 5.94 log2 normalized intensity. Take “CAATAAGCAATACATTGAACTTTGAACACCGCCTAGGGAGATTAGAGTATCGGTCGA”: the binding signal amounted to 6.91 log2 normalized intensity. On to “AAGAAATAAAAACAGCTGGGTTCCAAAAGGGCCTAGGGAGATTAGAGTATCGGTCGA”, for which the binding signal is 0.155 log2 normalized intensity.

“ATCCTTACACAGCAGCTTTAGTCAGAGATTGCCTAGGGAGATTAGAGTATCGGTCGA”: the binding signal was found to be -0.896 log2 normalized intensity. The same measure for “GTTAAAGTTGCCTGATGACAACTGAATGTGGCCTAGGGAGATTAGAGTATCGGTCGA”: 0.26 log2 normalized intensity. For the sequence “CCTGTACCTAGAATTCTTTCACTCCCTTTTGCCTAGGGAGATTAGAGTATCGGTCGA”, the binding signal is 1.12 log2 normalized intensity.

Consider “TTGGACTTTGACCTCCAAAATTATAAGTCAGCCTAGGGAGATTAGAGTATCGGTCGA”, for which the binding signal was determined as 8.25 log2 normalized intensity. As for “ATGATTGACAGGTTATTTCAATTACAAAGCGCCTAGGGAGATTAGAGTATCGGTCGA”, the figure is 1.06 log2 normalized intensity; as for “TGACCTTTGCTCCAGTTCCCAATAATTTCCGCCTAGGGAGATTAGAGTATCGGTCGA”, 4.46 log2 normalized intensity. “CCCCTCCCTCCGCAACCTTTACTCCTTGTGGCCTAGGGAGATTAGAGTATCGGTCGA”: the binding signal is 3.68 log2 normalized intensity. In the case of “TTAGAGAAAGGGTCAAAGGTTAAGCCATTGGCCTAGGGAGATTAGAGTATCGGTCGA”, the binding signal was determined as 5.92 log2 normalized intensity. Consider “TCAGATGAGACTTTGGACTTTTGAACTAAGGCCTAGGGAGATTAGAGTATCGGTCGA”, for which the binding signal is 6.42 log2 normalized intensity. Regarding “ACCTTTGACCTGGTACTATGACCTTTCACCGCCTAGGGAGATTAGAGTATCGGTCGA”, the binding signal was found to be 7.01 log2 normalized intensity.

Turning to “TTTGCTCACTGTAACCTTTGCCCCCCAAGTGCCTAGGGAGATTAGAGTATCGGTCGA”, the binding signal is 8.54 log2 normalized intensity. “TCTTTCAGTGTTGACCTTTGAACATTTCTTGCCTAGGGAGATTAGAGTATCGGTCGA”: the binding signal came to 8.04 log2 normalized intensity. As to “TTCCCTCATGATTTAGTAAGTTCAAGAAGAGCCTAGGGAGATTAGAGTATCGGTCGA”, the binding signal came out at 0.956 log2 normalized intensity.
